From PubChem BioAssay (EPA / NIEHS)
Active and inactive are the calls of the source. Rule for the calls: active = hit-call score of the fitted dose curve at least 0.9, where 1 is the maximum; inactive = score below 0.9.

Assays:
[1] = read-out: Monokine induced gamma interferon (MIG), CXCL9 (gene 4283); test: BSK_hDFCGF_MIG: BioMAP Diversity Plus: hDFCGF Assay for Monokine induced gamma interferon (MIG) Biomarker Activity (AID 2283063); conditions: primary human foreskin fibroblasts; actives raise or lower the signal
Outline: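 ELISA read-out of MIG from primary human dermal fibroblasts 24 h post-dosing. Gain or loss of signal fitted bidirectionally, DMSO as baseline.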

[2] = read-out: Matrix Metallopeptidase 1 (MMP1), MMP1 (gene 4312); test: BSK_hDFCGF_MMP1: BioMAP Diversity Plus: hDFCGF Assay for Matrix Metallopeptidase 1 (MMP1) Biomarker Activity (AID 2283064); conditions: primary human foreskin fibroblasts; actives raise or lower the signal
Outline: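 ELISA read-out of MMP1 from human foreskin fibroblasts (primary skin cells), 24 h post-dose. Gain or loss of signal was fitted bidirectionally versus DMSO negative control; cytotoxicity was checked by SRB in parallel cultures.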

[3] = read-out: Vascular cell adhesion molecule 1 (VCAM1), VCAM1 (gene 7412); test: BSK_hDFCGF_VCAM1: BioMAP Diversity Plus: hDFCGF Assay for Vascular cell adhesion molecule 1 (VCAM1) Biomarker Activity (AID 2283065); conditions: primary human foreskin fibroblasts; actives raise or lower the signal;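 for AC50: VCAM-1 protein level quantified by ELISA after 24 h chemical exposure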
Outline: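 Primary human foreskin fibroblasts (hDFCGF system) were dosed with chemical and VCAM-1 was measured by ELISA 24 h later. Bidirectional curve fitting used DMSO as negative control and activity baseline.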

[4] = read-out: Plasminogen activator inhibitor-1 (PAI1), SERPINE1 (gene 5054); test: BSK_hDFCGF_PAI1: BioMAP Diversity Plus: hDFCGF Assay for Plasminogen activator inhibitor-1 (PAI1) Biomarker Activity (AID 2283066); conditions: primary human foreskin fibroblasts; actives raise or lower the signal
Outline: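 PAI-1 levels in human dermal foreskin fibroblasts were quantified by ELISA 24 h after dosing, with gain or loss analysed against DMSO. Overt cytotoxicity was checked by sulforhodamine B total-protein staining in parallel cultures.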

[5] = read-out: Intercellular Adhesion Molecule 1 (ICAM1), ICAM1 (gene 3383); test: BSK_KF3CT_ICAM1: BioMAP Diversity Plus: KF3CT Assay for Intercellular Adhesion Molecule 1 (ICAM1) Biomarker Activity (AID 2283067); conditions: primary human keratinocytes with fibroblasts; actives raise or lower the signal
Outline: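 Human keratinocyte plus foreskin fibroblast primary co-culture was exposed to chemical for 24 h. ICAM-1 was then quantified by ELISA, and the data were fit bidirectionally against DMSO as the negative control and baseline.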

[6] = BSK_KF3CT_SRB: Viability Assessment in the BioMAP Diversity Plus: KF3CT Assay (AID 2283069); conditions: primary human keratinocytes with fibroblasts;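 note: read 24 h after compound addition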
Outline: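 SRB read-out at 560 nm (0.1% stain, TCA-fixed cells) gauges overt cytotoxicity in a human skin keratinocyte–fibroblast co-culture 24 h post-dosing. Signal change was fitted bidirectionally relative to DMSO control.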

[7] = read-out: Interleukin-1 alpha (IL1a), IL1A (gene 3552); test: BSK_KF3CT_IL1a: BioMAP Diversity Plus: KF3CT Assay for Interleukin-1 alpha (IL1a) Biomarker Activity (AID 2283070); conditions: primary human keratinocytes with fibroblasts; actives raise or lower the signal
Outline: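 Primary skin co-culture (keratinocytes, foreskin fibroblasts), 24 h exposure; ELISA for IL-1a; bidirectional curve fit vs DMSO.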

[8] = read-out: C-C motif chemokine 2 (Homo sapiens) (UniProt P13500); test: BSK_KF3CT_MCP1: BioMAP Diversity Plus: KF3CT Assay for Monocyte Chemoattractant Protein 1 (MCP1/CCL2) Biomarker Activity (AID 2283073); conditions: primary human keratinocytes with fibroblasts; actives raise or lower the signal
Outline: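 Human keratinocyte plus foreskin fibroblast primary co-culture exposed to chemical for 24 h. MCP-1 levels measured by ELISA. Bidirectional curve fitting relative to DMSO negative control as baseline.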

[9] = read-out: Matrix Metallopeptidase 9 (MMP9), MMP9 (gene 4318); test: BSK_KF3CT_MMP9: BioMAP Diversity Plus: KF3CT Assay for Matrix Metallopeptidase 9 (MMP9) Biomarker Activity (AID 2283074); conditions: primary human keratinocytes with fibroblasts; actives raise or lower the signal;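 for AC50: MMP9 protein level quantified by ELISA in the co-culture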
Outline: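 ELISA read-out of MMP-9 at 24 h post-dosing in a co-culture of human skin keratinocytes and foreskin fibroblasts. Gain or loss of signal was fitted in both directions against DMSO.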

[10] = read-out: urokinase plasminogen activator (uPA), PLAU (gene 5328); test: BSK_KF3CT_uPA: BioMAP Diversity Plus: KF3CT Assay for urokinase plasminogen activator (uPA) Biomarker Activity (AID 2283075); conditions: primary human keratinocytes with fibroblasts; actives raise or lower the signal
Outline: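 Skin co-culture (keratinocytes + foreskin fibroblasts), human primary; 24 h post-dose; uPA by ELISA; gain/loss fit vs DMSO baseline.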

CD40, CD40 (gene 958) = test: BSK_LPS_CD40: BioMAP Diversity Plus: LPS Assay for CD40 Biomarker Activity (AID 2283076); conditions: primary human HUVEC with PBMC; actives raise or lower the signal
Outline: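 Primary human umbilical vein endothelial cells co-cultured with peripheral blood mononuclear cells, LPS-stimulated, were dosed with chemical and read 24 h later. CD40 levels were measured by ELISA and fitted bidirectionally against DMSO as negative control and baseline.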

[11] = read-out: E-selectin (Homo sapiens) (UniProt P16581); test: BSK_LPS_Eselectin: BioMAP Diversity Plus: LPS Assay for Eselectin Biomarker Activity (AID 2283077); conditions: primary human HUVEC with PBMC; actives raise or lower the signal
Outline: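 Human umbilical vein endothelial cells co-cultured with peripheral blood mononuclear cells under LPS stimulation; E-selectin measured by ELISA 24 h after chemical dosing. Activity fitted bidirectionally against DMSO as negative control and baseline.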

[12] = read-out: Interleukin-8 (IL8), CXCL8 (gene 3576); test: BSK_LPS_IL8: BioMAP Diversity Plus: LPS Assay for Interleukin-8 (IL8) Biomarker Activity (AID 2283078); conditions: primary human HUVEC with PBMC; actives raise or lower the signal
Outline: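 Human umbilical vein endothelial cells co-cultured with PBMC were stimulated with LPS; IL-8 levels were measured by ELISA 24 h after chemical dosing. Activity was fitted bidirectionally against DMSO as negative control and baseline.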

[13] = BSK_LPS_SRB: Viability Assessment in the BioMAP Diversity Plus: LPS Assay (AID 2283079); conditions: primary human HUVEC with PBMC;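 note: total protein by sulforhodamine B absorbance as a cytotoxicity measure; measured one day after compound addition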
Outline: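 Human umbilical vein endothelial cells co-cultured with PBMC (LPS system) were dosed for 24 h. Total protein was stained with 0.1% sulforhodamine B after 10% TCA fixation, read at 560 nm, and fitted bidirectionally against DMSO baseline.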

[14] = read-out: Interleukin-1 alpha (IL1a), IL1A (gene 3552); test: BSK_LPS_IL1a: BioMAP Diversity Plus: LPS Assay for Interleukin-1 alpha (IL1a) Biomarker Activity (AID 2283080); conditions: primary human HUVEC with PBMC; actives raise or lower the signal
Outline: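 Human umbilical vein endothelial cells co-cultured with peripheral blood mononuclear cells were LPS-stimulated and exposed to test chemicals for 24 h. IL-1 alpha was quantified by ELISA, with bidirectional curve fitting against DMSO as the negative control and baseline.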

[15] = read-out: Monocyte Chemoattractant Protein-1 (MCP1), CCL2 (gene 6347); test: BSK_LPS_MCP1: BioMAP Diversity Plus: LPS Assay for Monocyte Chemoattractant Protein-1 (MCP1) Biomarker Activity (AID 2283081); conditions: primary human HUVEC with PBMC; actives raise or lower the signal;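 for AC50: co-culture stimulated with LPS; secreted MCP-1 protein quantified by ELISA in culture supernatant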
Outline: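 HUVEC plus PBMC co-culture (human primary cells, LPS system) exposed to test chemical for 24 h; MCP-1 measured by ELISA. Bidirectional curve fitting against DMSO baseline; parallel SRB total-protein staining flags overt cytotoxicity.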

[16] = BSK_LPS_PGE2: BioMAP Diversity Plus: LPS Assay for Prostaglandin E2 (PGE2) Biomarker Activity (AID 2283082); conditions: primary human HUVEC with PBMC; actives raise or lower the signal;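 for AC50: secreted prostaglandin E2 measured by ELISA in LPS-stimulated co-culture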
Outline: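 PGE2 release measured by ELISA in an LPS-activated co-culture of human umbilical vein endothelial cells and peripheral blood mononuclear cells, read at 24 h post-dosing. DMSO served as baseline for bidirectional curve fitting.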

[17] = read-out: Transforming growth factor beta 1 (TGFb1), TGFB1 (gene 7040); test: BSK_KF3CT_TGFb1: BioMAP Diversity Plus: KF3CT Assay for Transforming growth factor beta 1 (TGFb1) Biomarker Activity (AID 2283072); conditions: primary human keratinocytes with fibroblasts; actives raise or lower the signal
Outline: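 ELISA quantifies TGF-b1 at 24 h post-dose in a primary human skin co-culture of keratinocytes and fibroblasts, with gain or loss judged against DMSO. Parallel SRB total-protein staining flags overt cytotoxicity.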

[18] = read-out: TIMP metallopeptidase inhibitor 2 (TIMP2), TIMP2 (gene 7077); test: BSK_KF3CT_TIMP2: BioMAP Diversity Plus: KF3CT Assay for TIMP metallopeptidase inhibitor 2 (TIMP2) Biomarker Activity (AID 2283071); conditions: primary human keratinocytes with fibroblasts; actives raise or lower the signal
Outline: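 TIMP-2 measured by ELISA at 24 h in human keratinocyte/fibroblast primary co-cultures exposed to chemicals. Both increases and decreases were fitted against DMSO. Parallel cultures were stained with SRB for total protein as an overt-cytotoxicity check.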

[19] = read-out: Interferon-gamma inducible Protein 10 (IP10), CXCL10 (gene 3627); test: BSK_KF3CT_IP10: BioMAP Diversity Plus: KF3CT Assay for Interferon-gamma inducible Protein 10 (IP10) Biomarker Activity (AID 2283068); conditions: primary human keratinocytes with fibroblasts; actives raise or lower the signal
Outline: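 KF3CT co-culture (keratinocytes + foreskin fibroblasts), 24 h compound, IP-10 by ELISA; bidirectional fit vs DMSO baseline.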

Measured: AC50

Chain of E-selectin (Homo sapiens) (P16581 whole entry, looked up): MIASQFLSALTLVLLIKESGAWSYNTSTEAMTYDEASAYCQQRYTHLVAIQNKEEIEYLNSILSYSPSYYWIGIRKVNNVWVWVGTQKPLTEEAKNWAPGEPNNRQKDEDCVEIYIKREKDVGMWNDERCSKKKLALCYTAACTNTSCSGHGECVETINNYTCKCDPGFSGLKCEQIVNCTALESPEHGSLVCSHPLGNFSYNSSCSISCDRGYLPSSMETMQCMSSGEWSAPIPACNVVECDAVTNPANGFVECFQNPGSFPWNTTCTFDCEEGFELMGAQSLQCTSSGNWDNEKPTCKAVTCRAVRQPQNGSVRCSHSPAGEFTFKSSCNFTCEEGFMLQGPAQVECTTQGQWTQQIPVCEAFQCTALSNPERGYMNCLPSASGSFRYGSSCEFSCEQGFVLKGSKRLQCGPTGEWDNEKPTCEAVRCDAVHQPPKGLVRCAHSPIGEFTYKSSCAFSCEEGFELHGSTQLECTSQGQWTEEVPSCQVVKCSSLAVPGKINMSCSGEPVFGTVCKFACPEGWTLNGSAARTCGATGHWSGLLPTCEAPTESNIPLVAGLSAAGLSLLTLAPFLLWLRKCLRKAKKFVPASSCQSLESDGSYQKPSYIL

Oc1cccc(-c2ccccc2)c1
active: [3] 31.6 µM | [7] 20 µM | [9] 31.5 µM | CD40, CD40 (gene 958) 20 µM | [11] 32.5 µM | [13] 29.8 µM | [15] 4.9 µM | [16] 8.25 µM
not listed: [17] | [18] | [19]
inactive: all other assays above

O=[N+]([O-])c1ccc(Nc2ccccc2)cc1
not listed: [17] | [18] | [19]
inactive: all other assays above

CC(C)N(C(=O)CCl)c1ccccc1
active: [1] 3.85 µM | [2] 11.4 µM | [3] 1.43 µM | [4] 4.77 µM | [5] 28.5 µM | [6] 27.1 µM | [17] 20 µM | [8] 11.1 µM | [9] 29.6 µM | [10] 33.3 µM | CD40, CD40 (gene 958) 13.9 µM | [11] 25.4 µM | [12] 20 µM | [13] 20 µM | [14] 5.56 µM | [15] 27.3 µM
inactive: [16]

CC(C)=CC1C(C(=O)OCc2cccc(Oc3ccccc3)c2)C1(C)C (centres undefined)
active: [3] 12.4 µM | [4] 12.5 µM | [18] 2.81 µM
not listed: [7] | [17] | [19]
inactive: all other assays above

C[C@]12CC[C@@H](O)C[C@@H]1CC[C@@H]1[C@@H]2CC[C@]2(C)C(=O)CC[C@@H]12
not listed: [7] | [19]
inactive: all other assays above

O=S(=O)(c1ccc(Cl)cc1)c1cc(Cl)c(Cl)cc1Cl
active: [17] 5.16 µM | [9] 0.58 µM
not listed: [4] | [7] | [18]
inactive: all other assays above

Clc1cccc(Cl)c1Cl
not listed: [7] | [9] | [17] | [19]
inactive: all other assays above
